# Test results taken from the supplement of paper PMC11219838.
# A number with no mark means an inactive call.
# System: Ditylenchus dipsaci
# Assay: proportion of mobile D. dipsaci (mixed stage) relative to DMSO control (fraction of DMSO control); higher = more viable, less nematicidal, active = 0.86 or less; extreme values may be limits of the assay
# Conditions: 60 µM; 5 days; temperature: 20 °C
# In short: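 Ditylenchus dipsaci nematodes were cultured on pea plants in Gamborg B-5 agar, then extracted into water through a filter funnel, and roughly 20 worms in distilled water were placed in each well of a 96-well plate. Compound was pinned in to a final concentration of 60 µM (0.6% v/v DMSO), and the sealed plates were shaken at 200 rpm for 5 days at 20 °C. Mobile worms were counted under the microscope after 2 µL of 1 M NaOH was added. Mobility is given relative to DMSO controls as the mean of two biological replicates.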
row,SMILES,proportion of mobile D. dipsaci
1,CC(C)NC(=O)N1CC(=O)N(c2cc(Cl)cc(Cl)c2)C1=O [iprodione],1
2,O=C(NCCc1ncc(C(F)(F)F)cc1Cl)c1ccccc1C(F)(F)F [fluopyram],0 (active)
3,CC[C@H](C)[C@H]1O[C@]2(C=C[C@@H]1C)C[C@@H]1C[C@@H](C/C=C(\C)[C@@H](O[C@H]3C[C@H](OC)[C@@H](O[C@H]4C[C@H](OC)[C@@H](O)[C@H](C)O4)[C@H](C)O3)[C@@H](C)/C=C/C=C3\CO[C@@H]4[C@H](O)C(C)=C[C@@H](C(=O)O1)[C@]34O)O2.CO[C@H]1C[C@H](O[C@H]2[C@H](C)O[C@@H](O[C@@H]3/C(C)=C/C[C@@H]4C[C@@H](C[C@]5(C=C[C@H](C)[C@@H](C(C)C)O5)O4)OC(=O)[C@@H]4C=C(C)[C@@H](O)[C@H]5OC/C(=C\C=C\[C@@H]3C)[C@]54O)C[C@@H]2OC)O[C@@H](C)[C@@H]1O [abamectin],0.727 (active)
4,CNC(=O)O/N=C(\SC)C(=O)N(C)C [oxamyl],1

# System: Caenorhabditis elegans L1 (N2)
# Assay: survival and reproduction score of C. elegans L1 (0: 0-10 living worms, 1: 11-20, 2: 21-50, 3: >50, 4: overgrown) (score 0-4); higher = more worms, less nematicidal, active = 1 or less; extreme values may be limits of the assay
# Conditions: 60 µM; 6 days; temperature: 20 °C
# In short: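 Compound was pinned to a final 60 µM (0.6% v/v DMSO) into 96-well wells, each holding about 20 synchronized C. elegans N2 L1s and E. coli HB101 in liquid NGM. After 6 days of shaking at 200 rpm and 20 °C in sealed plates, the worms in each well were examined. The ordinal readout of survival and reproduction, based on living worms per well, was assessed under a dissection microscope. On this scale 0 meant 0–10 worms and 4 meant overgrown, starved wells, and two biological replicates were averaged.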
row,SMILES,survival and reproduction score
1,CC(C)NC(=O)N1CC(=O)N(c2cc(Cl)cc(Cl)c2)C1=O [iprodione],4
2,Clc1cc(Cl)c(OCc2nc(-c3ccncc3)no2)cc1Cl,4
3,O=C(NCCc1ncc(C(F)(F)F)cc1Cl)c1ccccc1C(F)(F)F [fluopyram],0 (active)
4,COc1ccc(-c2noc(COc3ccccc3C)n2)cc1,4
5,N#Cc1ccccc1NC(=O)CSc1nnc(-c2ccccc2)o1,4
6,CCOc1ccc(-c2nc(-c3ccc(Cl)cc3)no2)cc1,3
7,Cc1ccc(-c2noc(COc3ccc(Cl)cc3C)n2)cc1,2
8,CCNC(=O)c1ccccc1-c1nc(-c2ccc(F)cc2)no1,2
9,Cc1cccc(-c2noc(-c3ccccc3Br)n2)c1,3.5
10,O=C(CSc1nnc(-c2ccc(Cl)cc2)o1)NC1CC2CCC1C2 (configuration not stated),4
11,COc1nc(C)ccc1-c1noc(-c2ccc(C(C)(C)C)cc2)n1,4
12,Cc1csc(NC(=O)CSc2nnc(-c3ccccc3Cl)o2)n1,4
13,Cc1ccccc1-c1noc(COc2ccc(Cl)cc2Cl)n1,4
14,CCOc1ccccc1-c1nnc(SCc2ccc(C(=O)OC)o2)o1,4
15,CCc1ccc(NC(=O)CSc2nnc(-c3ccc(Cl)cc3Cl)o2)cc1,4
16,CC(C)(C)NC(=O)CSc1nnc(-c2ccc(C(C)(C)C)cc2)o1,4
17,Clc1ccc(-c2noc(-c3ccccc3Cl)n2)cc1,3
18,COc1ccccc1OCc1nc(-c2ccccc2)no1,4
19,Cc1cccc(OCc2nc(-c3ccc(Br)cc3)no2)c1,4

row,SMILES,survival and reproduction score
1,CCOc1ccccc1-c1nnc(SCC(=O)Nc2ccccc2)o1,4
2,O=C(CSc1nnc(-c2ccccc2Cl)o1)NCc1ccccc1,4
3,CCOc1ccccc1-c1nc(-c2ccc(NC(=O)c3ccncc3)cc2)no1,4
4,Clc1ccc(SCc2nc(-c3ccccc3)no2)cc1,0 (active)
5,Brc1ccc(-c2noc(COc3ccc4c(c3)OCO4)n2)cc1,4
6,COc1cccc(-c2noc(-c3cccc(F)c3)n2)c1,4
7,Fc1ccc(-c2nc(-c3ccc(Cl)cc3)no2)cc1,4
8,CC(=O)Nc1cccc(-c2nnc(SCc3ccccc3)o2)c1,4
9,O=C(CSc1nnc(-c2ccccc2)o1)Nc1ccccc1F,4
10,CC(C)(C)C(=O)CSc1nnc(-c2ccc(Cl)cc2Cl)o1,4
11,Cc1c(C)n(C(=O)CSc2nnc(-c3ccccc3)o2)c2ccccc12,4
12,Clc1ccc(OCc2nc(-c3ccccc3)no2)c(Br)c1,1 (active)
13,COc1ccc(-c2nnc(SCC(=O)Nc3ccccc3C(C)C)o2)cc1,4
14,Cc1ccccc1OCc1nc(-c2ccc3c(c2)OCO3)no1,4
15,COc1ccccc1OCc1nc(-c2ccc(Br)cc2)no1,4
16,Brc1ccc(-c2noc(COc3ccccc3)n2)cc1,4
17,CC1Cc2ccccc2N1C(=O)CSc1nnc(-c2ccccc2)o1 (configuration not stated),4
18,COc1ccc(-c2noc(COc3ccc(Cl)cc3)n2)cc1,4
19,CNC(=O)O/N=C(\SC)C(=O)N(C)C [oxamyl],4
